Source: ChEMBL document CHEMBL3988442, “University of Dundee, Small-Polar-MMV Screening Library” (2021)
About 13,000 (27%) of roughly 48,000 compounds showed an effect of 50% or more. Some of the results follow.

Each compound was assayed on Wolbachia pipientis (assay: Anti-Wolbachia Cell-Based Screen). Conditions: 5 µM.
Format: functional
Design: scale not given: in the data most compounds retested in dose-response had high values

SMILES	Percent Effect
CCSCCC(C)N(C)C(=O)c1cc(C)no1 (stereo not given)	-5.306%
CCCc1nc(CN(C)CCOc2ccccc2)cs1	-8.28%
COCCNC(=O)CCNc1ccc(Cl)cn1	-1.356%
Cn1cc(CN2CCC(c3cc(CCO)[nH]n3)C2)cn1 (stereo not given)	135.9%
CCn1cnnc1CNC(=O)N1CCN(CCc2ccccc2)CC1	119.3%
Cc1ccc([C@H]2CN(CCO)C[C@@H]2NC(=O)CN2CCCCC2=O)o1	92.71%
CCCn1nc(C)c(CN2CC3(CCOC3)CCC2=O)c1C (stereo not given)	-15.65%
COc1cc(NC(=O)Cn2ccc3sc(C)cc3c2=O)cc(OC)c1	-10.49%
CC1CN(CC(=O)NCc2cccs2)CCN1c1nccs1 (stereo not given)	105.4%
c1ncn(CC2CN(CC3CCCCC3)CCO2)n1 (stereo not given)	107.8%
O=C(NCc1cccnc1)N1CCSCC1CCO (stereo not given)	-15.06%
NC(=O)C1CCCN1CCCc1ccc(C(F)(F)F)cc1 (stereo not given)	-6.15%
O=C(NCc1ccccc1)NCC1CCN(Cc2ccsc2)CC1	116.2%
CCn1cnnc1CNC(=O)C1CCCN(Cc2cccc(F)c2)C1 (stereo not given)	3.888%
O=C(NCCn1nc(-n2cncn2)ccc1=O)c1ccccc1Br	41.16%
Cc1nc(CCCNC(=O)Nc2cc(F)cc(F)c2)n[nH]1	105.8%
Cc1cc(C)n(CC2CCCN2C(=O)Cc2c(C)noc2C)n1 (stereo not given)	2.87%
CC(C)NC(=O)C[C@H]1[C@H]2CN(C(=O)Cc3ccccn3)C[C@@H]12.O=C(O)C(F)(F)F	0.3737%
CCCn1cnnc1CNC(=O)CC1C(=O)NCCN1CC(C)(C)C (stereo not given)	2.919%
Cl.Cl.Cl.O[C@@H]1C[C@@](CNCc2ccccn2)(COc2cccnc2)C[C@@H]1O	-17.47%
COc1cc(N2CCC3(CC2)CN(CCO)c2ccccc23)ncn1	112.4%
O=C(O)C1CCCN(c2nc3c(-c4ccccc4)csc3c(=O)[nH]2)C1 (stereo not given)	5.88%
O=C(O)c1ccccc1CN1CCC2(Cc3ccccc3CNC2=O)C1 (stereo not given)	101.8%
COc1ccc(F)cc1C(=O)N1CC(c2ccncc2)C1	9.533%

SMILES	Percent Effect
CN(C)CC1(O)CCN(C(=O)c2ccc(-n3cnnc3)cc2Cl)C1 (stereo not given)	-7.306%
CC(C)C1SCC(=O)Nc2c1cnn2-c1ccc(Cl)cc1F (stereo not given)	70.31%
Cc1cccc(C2CCCN(C(=O)CN3CCCC3=O)C2)c1 (stereo not given)	-1.59%
COCCN(C(=O)c1nc(-c2ccco2)sc1C)C1CC1	4.119%
Cc1cccc2[nH]c(-c3cn(C4CCNCC4)nn3)nc12	-0.8234%
Cc1ccc(CN2CCCC3(CCC(=O)N3)CC2)s1.O=C(O)C(F)(F)F (stereo not given)	3.95%
CC(=O)N(C)CC(=O)Nc1cccc(N2CCN(CC3CC3)CC2)c1	-2.755%
Cc1noc2nc3c(c(C(=O)/N=c4\[nH]nc(C(C)C)s4)c12)CCC3	96.48%
CCOCC1CN(C(=O)c2ccoc2C)Cc2cnn(C)c21 (stereo not given)	98.5%
CC(=O)N1CCC(c2[nH]ncc2S(C)(=O)=O)CC1	87.45%
CC(=O)Nc1nc(C(=O)Nc2ccc(N3CCCCC3)nc2)cs1	7.498%
CC(CO)NC(=O)Nc1ccc(CC#N)cc1 (stereo not given)	-17.07%
Cc1cnn(C2CN(CC(=O)NCCc3ccccc3)C2)c1	-5.59%
Cc1cc(CN(CCO)c2ccccc2)on1	-2.201%
Cc1ccccc1CNC(=O)N1CC[C@@H]2CN(C)S(=O)(=O)[C@@H]2CC1	-7.794%
Cn1ccnc1CN1CCN(CCOc2ccccc2C#N)CC1	-0.4037%
O=C(COc1cccc(Br)c1)N1CCOCC1c1ncon1 (stereo not given)	-1.613%
CS(=O)(=O)NCC1CCCN(C(=O)Nc2ccccc2F)C1 (stereo not given)	119.4%
CCc1n[nH]c(C2CN(C(=O)Cc3ccc(C)nc3)CCO2)n1 (stereo not given)	17.82%
CC(NC(=O)Nc1cccnc1N1CCOCC1)c1ccccc1 (stereo not given)	-4.6%
COC(=O)N(C)CCCC(=O)Nc1[nH]nc(-c2ccncc2)c1C	-7.715%
O=C(NCCCF)Nc1ccc2nc(N3CCOCC3)oc2c1	0.7918%
Cn1ccnc1C(=O)N1C[C@@H]2CCN(c3cnccn3)C[C@@H]2C1.O=C(O)C(F)(F)F	-15.62%
Cc1cnccc1N1CCCN(C(=O)CCCc2cn[nH]c2)CC1	11.82%

SMILES	Percent Effect
CN1C(=O)CC(C(=O)O)C12CCN(Cc1cc(F)ccc1Cl)CC2 (stereo not given)	-13.17%
COc1ccc(C)cc1CN(Cc1nc(C)c(C)o1)C1CCN(C)C1 (stereo not given)	-12.97%
COc1ccc(-c2nc(CN3CC(n4nc(C)cc4C)C3)no2)cc1	-0.6245%
COCCNC(=O)c1cc(S(=O)(=O)N2CCCC2)cs1	6.896%
CC(=O)N[C@@H]1CN(C(=O)c2cc3ccccc3[nH]2)C[C@H]1c1ccc(C)o1	5.04%
NC(=O)CS(=O)(=O)Cc1ccc(F)cc1	3.461%
c1csc(-c2nc(CN3CCOC(Cn4cncn4)C3)cs2)c1 (stereo not given)	-0.6055%
CNC(=O)c1cc2c(nc1N(C)C)CCN(S(=O)(=O)CC(C)C)CC2.O=C(O)C(F)(F)F	-14.6%
CC(=O)N1CCC(Cc2cnc(-c3c(C)nn(C)c3C)cn2)CC1	190.1%
CCOC(=O)c1ccc(CNC(=O)c2ccncc2Cl)o1	1.896%
c1cc(CNc2ncc(-c3cnccn3)c([C@@H]3CCCO3)n2)ccn1	102%
COc1cc(CC(=O)Nc2cccc(C(=O)N(C)C)n2)ccc1C	-9.433%
Cc1ccc(C(=O)NCCNS(C)(=O)=O)c(=O)[nH]1	2.203%
CCOC(=O)c1c(NC(=O)CN2CCN(C(C)=O)CC2)sc(C)c1C	112.4%
COc1cccc(COCC(=O)N2CCCC(n3cccn3)C2)c1 (stereo not given)	17.54%
CN(Cc1cc(Br)cn1C)C(=O)c1ccsc1	-18.58%
CC(C)Nc1cccc(C(=O)NCC(O)c2ccc(F)cc2F)c1 (stereo not given)	1.201%
CCN(C)CC1CCN(C(=O)Nc2ccc(-c3cc[nH]n3)cc2)C1 (stereo not given)	2.001%
CC(C)N1CCC(c2ccnc3c(C(=O)N4CCOCC4)ncn23)CC1	-16.45%
CSc1ccc(C(=O)N2C[C@H]3CC[C@@H]2CN(Cc2ccccc2)C3)cc1	17.05%
CCC1(C(=O)O)CCCN(C(=O)c2ccc(O)c(Cl)c2)C1 (stereo not given)	-6.141%
CC(C)CC(C)N(C)C(=O)CCn1cccn1 (stereo not given)	9.677%
